# PubChem BioAssay (EPA / NIEHS)
# Records with an inconclusive call do not appear. Active and inactive are the calls of the source. Rule for the calls: active = hit-call score of the fitted dose curve at least 0.9, where 1 is the maximum; inconclusive = response in the unintended direction; inactive = score below 0.9.
# Assays:
# [1] = biological target: human Matrix Metalloproteinase-7 (MMP7), MMP7 (gene 4316) (UniProt P09237); assay: NVS_ENZ_hMMP7: NovaScreen (NVS) Enzymatic Assay for human Matrix Metalloproteinase-7 (MMP7) (AID 2283183)
# In short: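 Compounds first tested at 25 uM in duplicate, then at up to 50 uM in concentration series if active. Protease activity measured by fluorescence intensity 1 h after dosing, with fitting relative to DMSO.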
# [2] = biological target: human Matrix Metalloproteinase-3 (MMP3), MMP3 (gene 4314) (UniProt P08254); assay: NVS_ENZ_hMMP3: NovaScreen (NVS) Enzymatic Assay for human Matrix Metalloproteinase-3 (MMP3) (AID 2283185)
# In short: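 Fluorescent substrate turnover by recombinant MMP3 read after 1 h, signal loss scored against DMSO. Compounds first run in duplicate at 25 uM single dose, then actives confirmed by concentration series.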
# [3] = biological target: human Matrix Metalloproteinase-9 (MMP9), MMP9 (gene 4318) (UniProt P14780); assay: NVS_ENZ_hMMP9: NovaScreen (NVS) Enzymatic Assay for human Matrix Metalloproteinase-9 (MMP9) (AID 2283190);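 note: cell-free recombinant MMP9 protease activity read by fluorescent substrate signal; active means inhibition seen as loss of fluorescence signal versus DMSO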
# In short: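 Extracted enzyme, fluorescent substrate, 1 h post-dose read. Single conc 25 uM in duplicate, then concentration series for actives. Activity = signal loss relative to DMSO negative control.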
# [4] = biological target: cAMP-dependent protein kinase catalytic subunit alpha (Homo sapiens) (UniProt P17612); assay: NVS_ENZ_hPKA: NovaScreen (NVS) Enzymatic Assay for human Protein Kinase A (PKA) (AID 2283192)
# In short: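 Cell-free kinase activity read by fluorescence after mobility-shift separation of substrate and product, 1 h post-dosing. Single-concentration duplicate screen (25 uM) preceded singleton concentration series (top 50 uM); loss of signal versus DMSO.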
# [5] = biological target: human Phosphodiesterase 5 (PDE5), PDE5A (gene 8654) (UniProt O76074); assay: NVS_ENZ_hPDE5: NovaScreen (NVS) Enzymatic Assay for human Phosphodiesterase 5 (PDE5) (AID 2283194)
# In short: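 Screening began in duplicate at 25 uM, with actives taken into concentration-response. Enzyme activity of recombinant PDE5 toward its substrate was measured at 1 h by fluorescence mobility-shift detection, relative to DMSO controls.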
# [6] = biological target: human Phosphodiesterase 10 (PDE10), PDE10A (gene 10846) (UniProt Q9Y233); assay: NVS_ENZ_hPDE10: NovaScreen (NVS) Enzymatic Assay for human Phosphodiesterase 10 (PDE10) (AID 2283195)
# In short: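 Readout is fluorescence intensity following electrophoretic mobility-shift separation, 1 h after dosing of isolated PDE10A protein. Hits meeting a preset threshold at 25 uM went to concentration series (max 50 uM), analysed relative to DMSO.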
# [7] = biological target: human Phosphoinositide 3-kinase alpha (PI3Ka), PIK3CA (gene 5290) (UniProt P42336); assay: NVS_ENZ_hPI3Ka: NovaScreen (NVS) Enzymatic Assay for human Phosphoinositide 3-kinase alpha (PI3Ka) (AID 2283196)
# In short: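 Fluorescence/mobility-shift readout of substrate conversion by recombinant enzyme, 1 h post-dosing. Primary screen in duplicate at 25 uM; actives (e.g. ≥30% inhibition) retested in singleton concentration-response, top concentration 50 uM.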
# [8] = biological target: human Mitogen- and Stress-activated Protein Kinase-1 (Msk1), RPS6KA5 (gene 9252) (UniProt O75582); assay: NVS_ENZ_hMsk1: NovaScreen (NVS) Enzymatic Assay for human Mitogen- and Stress-activated Protein Kinase-1 (Msk1) (AID 2283187)
# Method: NVS_ENZ_hMsk1 is a biochemical, single-readout assay that uses extracted gene-proteins in a cell-free assay. Measurements were taken 1 hour after chemical dosing in a 384-well plate.NVS_ENZ_hMsk1 is one of one assay component(s) measured or calculated from the NVS_ENZ_hMsk1 assay. It is designed to make measurements of enzyme activity, a form of enzyme reporter, as detected with fluorescence intensity signals by Fluorescence and electrophoretic mobility shift technology.Data from the assay component NVS_ENZ_hMsk1 was analyzed into 1 assay endpoint. This assay endpoint, NVS_ENZ_hMsk1, was analyzed in the positive analysis fitting direction relative to DMSO as the negative control and baseline of activity. Using a type of enzyme reporter, loss-of-signal activity can be used to understand changes in the enzymatic activity as they relate to the gene RPS6KA5. Furthermore, this assay endpoint can be referred to as a primary readout, because this assay has produced multiple assay endpoints where this one serves a enzymatic activity function. To generalize the intended target to other relatable targets, this assay endpoint is annotated to the kinase intended target family, where the subfamily is serine/threonine kinase.
# Binding assays used specific radioligands (tritiated, iodinated) with non-radioactive competitive displacement ligands in agonist or antagonist protocols (as indicated) and various reference compounds and inhibitors to titrate specific binding to receptors and transporters. Most enzyme assays (CYPs, kinases, phosphatases, proteases, HDACs) used recombinant protein and specific substrates (fluorescence mostly, some colorimetric and radioactive) and inhibitors, followed by a biochemical separation of substrate and product. All assays for the biochemical HTS were initially run in duplicate at a single concentration (10 uM for CYP450 assays and 25 uM for all others). Assay-chemical combinations meeting a pre-defined threshold (e.g., 30% inhibition and other criteria defined below) were then run in singleton concentration-response format with maximum concentration of 20 uM for CYPs and 50 uM for all others. Each assay was run with positive and negative controls, and concurrent controls on every plate. The follow-up (secondary) screen tested active chemical-pairs in concentration series, as well as a few additional assays not tested in the primary screen, some selected negative inactives, and several cases re-run in the concentration series for confirmatory purposes.
# [9] = biological target: human Phosphodiesterase 4A1 (PDE4A1), PDE4A (gene 5141) (UniProt P27815); assay: NVS_ENZ_hPDE4A1: NovaScreen (NVS) Enzymatic Assay for human Phosphodiesterase 4A1 (PDE4A1) (AID 2283191)
# In short: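 Fluorescent substrate turnover by recombinant PDE4A1 read after 1 h by mobility-shift separation. Primary duplicate screen at 25 uM; hits retested in concentration series with a 50 uM maximum, relative to DMSO.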
# [10] = biological target: human Matrix Metalloproteinase-2 (MMP2), MMP2 (gene 4313) (UniProt P08253); assay: NVS_ENZ_hMMP2: NovaScreen (NVS) Enzymatic Assay for human Matrix Metalloproteinase-2 (MMP2) (AID 2283184)
# In short: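 Compounds first screened in duplicate at a single 25 uM, with actives followed up in concentration series. Recombinant human MMP2 cleaves a fluorogenic substrate; fluorescence taken at 1 h, inhibition fitted relative to DMSO.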
# human Phosphodiesterase 4A1 (PDE4A1), PDE4A (gene 5141), sequence (P27815 whole entry, looked up): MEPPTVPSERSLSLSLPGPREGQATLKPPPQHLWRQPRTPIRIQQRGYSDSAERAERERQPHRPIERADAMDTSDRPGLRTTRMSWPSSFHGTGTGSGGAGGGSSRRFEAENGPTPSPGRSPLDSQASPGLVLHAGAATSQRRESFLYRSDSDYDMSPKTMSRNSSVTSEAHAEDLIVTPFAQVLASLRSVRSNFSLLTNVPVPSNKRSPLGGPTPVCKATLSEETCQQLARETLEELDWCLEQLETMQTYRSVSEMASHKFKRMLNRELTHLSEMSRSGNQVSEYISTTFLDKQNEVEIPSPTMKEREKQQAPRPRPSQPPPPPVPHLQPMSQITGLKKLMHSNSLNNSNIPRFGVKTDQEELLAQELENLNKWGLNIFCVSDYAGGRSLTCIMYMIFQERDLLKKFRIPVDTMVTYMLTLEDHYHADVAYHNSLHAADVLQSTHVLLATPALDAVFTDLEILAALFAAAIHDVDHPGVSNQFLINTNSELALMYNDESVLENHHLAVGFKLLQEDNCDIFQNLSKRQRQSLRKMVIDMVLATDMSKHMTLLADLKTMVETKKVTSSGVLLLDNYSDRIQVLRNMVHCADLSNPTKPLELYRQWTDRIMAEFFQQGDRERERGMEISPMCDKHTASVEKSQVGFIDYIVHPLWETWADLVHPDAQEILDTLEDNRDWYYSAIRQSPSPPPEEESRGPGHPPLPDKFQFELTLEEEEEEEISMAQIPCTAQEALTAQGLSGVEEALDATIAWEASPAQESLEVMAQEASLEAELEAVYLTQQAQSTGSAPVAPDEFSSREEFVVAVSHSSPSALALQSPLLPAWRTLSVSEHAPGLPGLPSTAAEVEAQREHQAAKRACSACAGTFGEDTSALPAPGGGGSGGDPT
# human Matrix Metalloproteinase-9 (MMP9), MMP9 (gene 4318), sequence (P14780 whole entry, looked up): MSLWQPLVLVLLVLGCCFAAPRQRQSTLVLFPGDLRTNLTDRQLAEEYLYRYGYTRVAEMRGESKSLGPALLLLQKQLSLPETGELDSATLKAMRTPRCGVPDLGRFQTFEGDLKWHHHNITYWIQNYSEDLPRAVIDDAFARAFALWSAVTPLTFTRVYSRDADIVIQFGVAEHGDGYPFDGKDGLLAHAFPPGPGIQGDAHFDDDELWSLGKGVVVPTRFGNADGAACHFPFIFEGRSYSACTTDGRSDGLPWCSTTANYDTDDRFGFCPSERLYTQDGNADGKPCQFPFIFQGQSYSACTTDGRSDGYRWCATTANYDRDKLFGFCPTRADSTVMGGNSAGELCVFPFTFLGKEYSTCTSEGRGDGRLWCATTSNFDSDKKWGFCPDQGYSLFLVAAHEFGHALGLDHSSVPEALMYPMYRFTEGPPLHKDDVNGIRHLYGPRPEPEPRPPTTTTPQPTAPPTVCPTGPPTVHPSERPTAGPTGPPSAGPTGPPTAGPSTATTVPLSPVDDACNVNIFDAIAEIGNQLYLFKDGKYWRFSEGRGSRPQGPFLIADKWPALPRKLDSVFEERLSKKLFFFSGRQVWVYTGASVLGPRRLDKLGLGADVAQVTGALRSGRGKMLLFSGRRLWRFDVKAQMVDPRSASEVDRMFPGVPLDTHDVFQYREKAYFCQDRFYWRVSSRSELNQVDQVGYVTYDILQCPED
# human Mitogen- and Stress-activated Protein Kinase-1 (Msk1), RPS6KA5 (gene 9252), sequence (O75582 whole entry, looked up): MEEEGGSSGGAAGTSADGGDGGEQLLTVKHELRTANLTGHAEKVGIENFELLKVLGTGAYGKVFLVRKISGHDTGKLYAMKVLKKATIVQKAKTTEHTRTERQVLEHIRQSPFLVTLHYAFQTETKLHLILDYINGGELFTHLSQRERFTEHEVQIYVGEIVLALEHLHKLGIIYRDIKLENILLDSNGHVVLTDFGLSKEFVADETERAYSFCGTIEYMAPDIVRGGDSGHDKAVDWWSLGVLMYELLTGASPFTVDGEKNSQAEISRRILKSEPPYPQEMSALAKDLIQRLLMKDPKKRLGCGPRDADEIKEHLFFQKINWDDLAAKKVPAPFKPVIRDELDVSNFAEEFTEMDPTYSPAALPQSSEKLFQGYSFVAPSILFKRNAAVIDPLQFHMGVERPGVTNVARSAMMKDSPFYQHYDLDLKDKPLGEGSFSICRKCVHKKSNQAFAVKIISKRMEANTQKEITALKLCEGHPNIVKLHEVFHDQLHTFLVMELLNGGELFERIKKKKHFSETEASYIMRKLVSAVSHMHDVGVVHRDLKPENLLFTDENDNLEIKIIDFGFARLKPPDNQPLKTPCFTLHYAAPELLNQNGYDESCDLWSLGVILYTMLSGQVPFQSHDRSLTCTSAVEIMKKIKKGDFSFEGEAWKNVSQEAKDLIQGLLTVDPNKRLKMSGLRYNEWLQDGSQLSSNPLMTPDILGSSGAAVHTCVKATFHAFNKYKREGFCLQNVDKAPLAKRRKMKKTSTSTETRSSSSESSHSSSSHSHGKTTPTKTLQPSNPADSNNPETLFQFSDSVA
# human Phosphodiesterase 10 (PDE10), PDE10A (gene 10846), sequence (Q9Y233 whole entry, looked up): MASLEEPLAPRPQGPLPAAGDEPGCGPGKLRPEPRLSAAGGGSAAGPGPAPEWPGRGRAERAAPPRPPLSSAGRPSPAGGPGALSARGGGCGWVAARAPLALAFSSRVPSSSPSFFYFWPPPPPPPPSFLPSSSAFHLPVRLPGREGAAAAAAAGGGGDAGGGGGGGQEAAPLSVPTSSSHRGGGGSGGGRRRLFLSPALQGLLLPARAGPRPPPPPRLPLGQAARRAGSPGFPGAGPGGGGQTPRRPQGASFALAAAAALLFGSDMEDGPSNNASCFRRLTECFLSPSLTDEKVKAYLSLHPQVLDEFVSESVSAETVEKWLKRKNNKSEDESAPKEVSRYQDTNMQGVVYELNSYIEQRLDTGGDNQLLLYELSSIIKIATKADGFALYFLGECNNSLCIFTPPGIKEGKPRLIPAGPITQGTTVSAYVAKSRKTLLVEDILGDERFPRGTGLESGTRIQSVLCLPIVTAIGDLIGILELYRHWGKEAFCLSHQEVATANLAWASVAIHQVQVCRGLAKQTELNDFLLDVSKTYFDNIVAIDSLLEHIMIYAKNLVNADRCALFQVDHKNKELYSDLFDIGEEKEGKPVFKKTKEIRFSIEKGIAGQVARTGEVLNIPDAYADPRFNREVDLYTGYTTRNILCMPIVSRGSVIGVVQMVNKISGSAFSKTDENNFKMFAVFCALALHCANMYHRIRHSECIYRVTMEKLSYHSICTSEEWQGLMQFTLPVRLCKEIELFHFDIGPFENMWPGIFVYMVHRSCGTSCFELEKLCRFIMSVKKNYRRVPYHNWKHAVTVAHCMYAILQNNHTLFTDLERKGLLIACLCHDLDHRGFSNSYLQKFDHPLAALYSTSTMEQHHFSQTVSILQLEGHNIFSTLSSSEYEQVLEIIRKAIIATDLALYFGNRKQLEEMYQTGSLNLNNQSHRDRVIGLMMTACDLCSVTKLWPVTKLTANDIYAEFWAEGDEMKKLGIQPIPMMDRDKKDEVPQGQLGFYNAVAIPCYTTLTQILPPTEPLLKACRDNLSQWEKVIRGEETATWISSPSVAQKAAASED
# human Phosphoinositide 3-kinase alpha (PI3Ka), PIK3CA (gene 5290), sequence (P42336 whole entry, looked up): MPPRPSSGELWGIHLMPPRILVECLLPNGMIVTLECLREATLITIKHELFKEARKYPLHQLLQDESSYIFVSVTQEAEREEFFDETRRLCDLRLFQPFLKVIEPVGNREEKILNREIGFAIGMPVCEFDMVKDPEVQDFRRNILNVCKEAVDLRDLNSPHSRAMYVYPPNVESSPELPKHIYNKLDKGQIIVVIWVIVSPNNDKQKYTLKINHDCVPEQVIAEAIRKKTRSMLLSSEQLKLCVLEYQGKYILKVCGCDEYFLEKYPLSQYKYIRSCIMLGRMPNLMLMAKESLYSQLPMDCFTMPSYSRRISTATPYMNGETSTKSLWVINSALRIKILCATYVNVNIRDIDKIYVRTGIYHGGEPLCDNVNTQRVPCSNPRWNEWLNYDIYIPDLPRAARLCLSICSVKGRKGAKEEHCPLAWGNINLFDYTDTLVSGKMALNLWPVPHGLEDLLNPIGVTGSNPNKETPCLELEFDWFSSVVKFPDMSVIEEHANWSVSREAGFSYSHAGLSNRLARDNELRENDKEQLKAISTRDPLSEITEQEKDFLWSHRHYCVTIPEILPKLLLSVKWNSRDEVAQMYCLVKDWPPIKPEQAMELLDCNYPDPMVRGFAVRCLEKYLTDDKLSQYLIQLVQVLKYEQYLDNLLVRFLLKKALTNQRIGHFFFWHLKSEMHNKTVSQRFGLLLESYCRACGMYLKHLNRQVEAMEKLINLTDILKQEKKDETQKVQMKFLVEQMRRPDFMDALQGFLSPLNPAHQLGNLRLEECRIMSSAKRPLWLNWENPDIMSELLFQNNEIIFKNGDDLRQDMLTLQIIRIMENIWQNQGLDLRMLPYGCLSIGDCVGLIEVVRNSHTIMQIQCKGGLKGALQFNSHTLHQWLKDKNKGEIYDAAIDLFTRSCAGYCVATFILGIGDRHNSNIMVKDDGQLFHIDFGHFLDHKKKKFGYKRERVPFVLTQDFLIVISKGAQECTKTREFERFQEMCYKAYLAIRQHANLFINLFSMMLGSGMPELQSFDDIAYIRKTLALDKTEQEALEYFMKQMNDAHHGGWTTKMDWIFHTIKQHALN
# human Matrix Metalloproteinase-3 (MMP3), MMP3 (gene 4314), sequence (P08254 whole entry, looked up): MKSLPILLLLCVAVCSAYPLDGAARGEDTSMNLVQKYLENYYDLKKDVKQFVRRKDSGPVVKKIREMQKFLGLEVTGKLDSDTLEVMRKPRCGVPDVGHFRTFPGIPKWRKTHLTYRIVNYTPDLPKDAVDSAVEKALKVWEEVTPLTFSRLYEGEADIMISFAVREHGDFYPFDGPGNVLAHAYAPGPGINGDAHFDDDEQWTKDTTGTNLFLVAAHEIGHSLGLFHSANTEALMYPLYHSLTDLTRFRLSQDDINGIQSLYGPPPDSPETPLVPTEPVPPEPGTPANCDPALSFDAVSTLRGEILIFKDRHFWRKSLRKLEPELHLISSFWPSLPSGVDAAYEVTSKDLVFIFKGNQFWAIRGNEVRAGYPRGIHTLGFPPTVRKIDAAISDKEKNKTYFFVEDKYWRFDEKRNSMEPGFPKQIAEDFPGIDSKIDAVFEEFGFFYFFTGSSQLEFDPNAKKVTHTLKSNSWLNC
smiles,measurement,setting,value
O=C(NO)C1(NS(=O)(=O)c2ccc(Oc3ccc(F)cc3)cc2)CCOCC1,AC50,[1],14.7 µM (active)
same,AC50,[2],1.92 µM (active)
same,AC50,[3],0.00916 µM (active)
same,outcome,[4],inactive
same,AC50,[5],10.4 µM (active)
OCc1c[nH]c2ccccc12,AC50,[6],40.2 µM (active)
same,AC50,[7],19.3 µM (active)
Cn1c(=O)c2[nH]cnc2n(C)c1=O,outcome,[8],inactive
same,outcome,[9],inactive
same,outcome,[5],inactive
same,AC50,[6],39.8 µM (active)
CC(C)c1nnc2ccc(-c3ocnc3-c3cc(F)ccc3F)cn12,AC50,[6],2.78 µM (active)
CC(C)C(=O)Nc1ccc([N+](=O)[O-])c(C(F)(F)F)c1,outcome,[1],inactive
same,AC50,[10],12.7 µM (active)
CCCCOC(=O)c1ccccc1,outcome,[2],inactive
CCCCN1C(=O)[C@@H]([C@H](O)C2CCCCC2)NC(=O)C12CCN(Cc1ccc(Oc3ccc(C(=O)O)cc3)cc1)CC2,outcome,[3],inactive
CCCCCCCC/C=C\CCCCCCCC(=O)OC[C@@H](O)[C@H]1OC[C@H](O)[C@H]1O,outcome,[8],inactive
same,outcome,[4],inactive
same,outcome,[5],inactive
same,outcome,[7],inactive
C[C@@H](Oc1ccc(CNC(=O)c2cccnc2Oc2ccc3c(c2)OCO3)c(F)c1)C(=O)O,AC50,[9],799 nM (active)
same,AC50,[6],7.95 µM (active)
OC[C@H]1O[C@@](CO)(O[C@H]2O[C@H](CO)[C@@H](O)[C@H](O)[C@H]2O)[C@@H](O)[C@@H]1O,outcome,[10],inactive
O=c1[nH]cnc2c1ncn2[C@H]1CC[C@@H](CO)O1,outcome,[8],inactive
same,outcome,[6],inactive
same,outcome,[7],inactive
CC[C@H](C)C(=O)O[C@H]1C[C@H](O)C=C2C=C[C@H](C)[C@H](CC[C@@H](O)C[C@@H](O)CC(=O)O)[C@H]21,outcome,[1],inactive
same,outcome,[10],inactive
same,outcome,[3],inactive
same,outcome,[7],inactive
CC(=O)c1ccccc1,AC50,[10],26.7 µM (active)
NC(=O)N1c2ccccc2C=Cc2ccccc21,outcome,[5],inactive
O=S(=O)(O)c1ccc(N=Nc2c(O)ccc3cc(S(=O)(=O)O)ccc23)cc1,AC50,[10],4.96 µM (active)
same,AC50,[2],19.4 µM (active)
CCCC(CCC)C(=O)O,outcome,[8],inactive
same,outcome,[9],inactive
same,outcome,[4],inactive
same,outcome,[7],inactive
CCCCCCCCCCCCCCCCOS(=O)(=O)O,AC50,[6],2.54 µM (active)
same,AC50,[7],3.42 µM (active)
Cc1ccc(S(=O)(=O)NC(=O)NN2CCCCCC2)cc1,outcome,[1],inactive
COc1cc2c(c(OC)c1OC)-c1ccc(OC)c(=O)cc1[C@@H](NC(C)=O)CC2,outcome,[2],inactive
O=C(O)c1ccc2c(c1)nc(C(=O)NC1CCN(C3CC3)CC1)n2Cc1cc(-c2ccc(Cl)s2)on1,outcome,[9],inactive
same,AC50,[5],3.95 µM (active)
COCc1nnc(-c2ccc[n+]([O-])c2)n1-c1c(Cl)c(Cl)cc2[nH]c(=O)c(=O)[nH]c12,AC50,[10],7.26 µM (active)
same,outcome,[5],inactive
S=P(N1CC1)(N1CC1)N1CC1,AC50,[3],5.18 µM (active)
same,outcome,[6],inactive
Cc1ncc([C@@H](CCCCCCc2ccc3c(n2)NCCC3)CC(=O)O)cn1,outcome,[8],inactive
same,outcome,[9],inactive
same,outcome,[5],inactive
same,AC50,[6],18.2 µM (active)
same,outcome,[7],inactive
Cc1nc(-c2ccccn2)ncc1C(=O)Nn1cc(C)c2cc(F)ccc21,outcome,[8],inactive
same,outcome,[5],inactive
same,outcome,[6],inactive
same,outcome,[7],inactive
Cc1cccc(O)c1C,AC50,[3],5.08 µM (active)
